Measured potencies and affinities stand elsewhere. Activity calls are given as the source filed them.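 The calls were made as follows, unless noted: active = a dose-response fit showing signal loss, with half-maximal concentration no higher than twice the top tested dose; inconclusive = flat fit between 30% and 70% signal loss, or poor fit; inactive = the rest.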
Experiment: inducers of Cryptococcus neoformans cell lysis, dose response, AK release luminescence, cherry-picks (AID 687000;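 active = fitted dose curve reaches 40% lysis signal rise at or below the highest valid concentration tested for that sample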;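 also: luminescent detection of adenylate kinase leaking from lysed yeast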)
Conditions: C. neoformans lysis, adenylate kinase release luminescence, 4 h, 100% = twice the neutral-control signal; series mostly up to 15 µM

| Compound | outcome |
| --- | --- |
| CNC[C@H]1OCCCC[C@H](C)Oc2ccc(NC(=O)Cc3ccccc3)cc2C(=O)N([C@H](C)CO)C[C@@H]1C | inactive |
| O=C(C[C@@H]1C=C[C@@H](NC(=O)Nc2cc(F)ccc2F)[C@H](CO)O1)NCCCN1CCOCC1 | inactive |
| COc1ccccc1NC(=O)c1cn(C)c(=O)c2cc(OC)c(OC)cc12 | inactive |
| COc1ccc(CN(C)C[C@H]2Oc3ccc(NS(C)(=O)=O)cc3CC(=O)N([C@@H](C)CO)C[C@H]2C)cc1 | inactive |
| CCOC(=O)CSc1ncnc2c1cnn2-c1ccc(Cl)cc1 | inactive |
| O=S1(=O)CCC(N=Cc2cc(Br)ccc2O)C1 (stereo not drawn) | inactive |
| O=C(C[C@H]1CC[C@H]2[C@@H](COC[C@H](O)CN2Cc2cc(F)cc(F)c2)O1)Nc1nccs1 | inactive |
| CC(C)CC#Cc1cnc2c(c1)C(=O)N([C@@H](C)CO)C[C@@H](C)[C@@H](CN(C)C(=O)c1cccc(F)c1)O2 | inactive |
| O=C(COc1ccccc1)NCc1ccccc1 | inactive |
| CCOc1cc(CNC)ccc1OCC(=O)NC(C)(C)C | inactive |
| CCCC(=O)N1CCC1(C)C(=O)Nc1cc(C)ccc1C (stereo not drawn) | inactive |
| CC(C)N1C(=O)C2(OCCCO2)c2cc(Br)ccc21 | inactive |
| Cc1cc(C)c(NC(=O)CNC(=O)CNC(=O)C2CCCCC2)c(C)c1 | inactive |
| O=C(CN(c1ccccc1)S(=O)(=O)c1ccc(F)cc1)NC1CCCCCC1 | inactive |
| CCC(=O)N1[C@H](CO)[C@@H](c2ccc(-c3cccnc3)cc2)[C@@H]1CN(C)C(C)=O | inactive |
| Cc1c(C(=O)NC(=S)Nc2ccc(N3CCOCC3)cc2)cccc1[N+](=O)[O-] | inactive |
| CC(NC(=O)COc1ccccc1Cl)c1ccccc1 (stereo not drawn) | inactive |
| CNC[C@@H]1Oc2ccc(NS(=O)(=O)c3ccc(Cl)cc3)cc2C(=O)N([C@H](C)CO)C[C@H]1C | inactive |
| C[C@H](NC(=O)C[C@@H]1C=C[C@H](NC(=O)CN2CCOCC2)[C@H](CO)O1)c1ccccc1 | inactive |
| C[C@H]1CN([C@@H](C)CO)C(=O)c2cc(C#CCN(C)C)cnc2O[C@@H]1CN(C)C(=O)Nc1cccc(F)c1 | inactive |
| COc1cccc(CNC(=O)COc2ccc(C(=O)c3ccccc3)cc2)c1 | inactive |
| COC(=O)C1=C(C)N(C)C(=S)N(C)C1c1ccc(OC)cc1 (stereo not drawn) | inactive |
| C[C@H](CO)N1C[C@H](C)[C@@H](CN(C)Cc2ccc(Oc3ccccc3)cc2)Oc2ccc(NC(=O)Nc3ccc4c(c3)OCO4)cc2C1=O | inactive |
| COc1cc(C(=O)NC(=S)Nc2ccccc2N2CCOCC2)cc(OC)c1OC | inactive |
| Cc1cc(C)c(NC(=O)CN2CCN3CCCC3C2)c(C)c1 (stereo not drawn) | inactive |
| O=C(CCCNC(=O)c1ccc(Cl)cc1)Nc1nccs1 | inactive |
| Cc1ccc(NC(=O)C2CCC(=O)N2)cc1C (stereo not drawn) | inactive |
| CCCC[C@@H]1CNC(=S)N1CCc1cccc(F)c1 | inactive |

Experiment: HepG2 cell cytotoxicity, dose response, cytotoxicity control, cherry-picks, set 2 (AID 687002)
Conditions: HepG2 viability, ATP luminescence (CellTiter-Glo), 48 h; series mostly up to 26 µM

| Compound | outcome |
| --- | --- |
| Cc1cccc(-c2ccc([C@@H]3[C@@H](CO)N4CCCCN(S(=O)(=O)c5ccccc5C)C[C@@H]34)cc2)c1 | inactive |
| CC(C)NC(=O)Nc1ccc2c(c1)C(=O)N([C@@H](C)CO)C[C@@H](C)[C@@H](CN(C)C(=O)NC1CCCCC1)OCCCC[C@H](C)O2 | inactive |
| COc1ccc(CN(C)C[C@@H]2Oc3ccc(NC(=O)C4CC4)cc3C(=O)N([C@@H](C)CO)C[C@H]2C)cc1 | inactive |
| Cc1noc(C)c1NC(=O)N(C)C[C@@H]1Oc2ccc(NC(=O)NC(C)C)cc2CC(=O)N([C@@H](C)CO)C[C@@H]1C | inactive |
| O=C(CSc1ncnc2c1cnn2-c1ccc(F)cc1)NCc1ccc2c(c1)OCO2 | inactive |
| Cc1ccccc1S(=O)(=O)N[C@@H]1CC[C@H](CCNS(=O)(=O)c2cccc(F)c2)O[C@H]1CO | inactive |
| CO[C@@H]1CN(C)C(=O)c2ccc(NS(=O)(=O)c3ccc(Oc4ccccc4)cc3)cc2OC[C@H](C)NC[C@H]1C | inactive |
| Cc1ccc(OCC(=O)NC(C)c2ccccc2)cc1C (stereo not drawn) | inactive |
| O=C(C[C@H]1CC[C@H]2[C@@H](COC[C@H](O)CN2C(=O)Nc2ccc3c(c2)OCO3)O1)N1CCN(c2ccccc2)CC1 | inactive |
| Cc1ccc(S(=O)(=O)N2CC[C@@H]3[C@H]2c2cc(-c4ccccc4F)ccc2N[C@@H]3CO)cc1 | inactive |
| C[C@H]1CN([C@@H](C)CO)C(=O)Cc2cc(NS(=O)(=O)c3cn(C)cn3)ccc2O[C@@H]1CN(C)Cc1ccc(Oc2ccccc2)cc1 | inactive |
| Cc1cccc(C)c1NC(=O)C1(NC(=O)C2CCC(=O)N2)CCCCC1 (stereo not drawn) | inactive |
| CNC[C@H]1OCCCC[C@H](C)Oc2ccc(NC(=O)Cc3ccccc3)cc2C(=O)N([C@H](C)CO)C[C@@H]1C | inactive |
| O=C(C[C@@H]1C=C[C@@H](NC(=O)Nc2cc(F)ccc2F)[C@H](CO)O1)NCCCN1CCOCC1 | inactive |
| COc1ccccc1NC(=O)c1cn(C)c(=O)c2cc(OC)c(OC)cc12 | inactive |
| COc1ccc(CN(C)C[C@H]2Oc3ccc(NS(C)(=O)=O)cc3CC(=O)N([C@@H](C)CO)C[C@H]2C)cc1 | inactive |
| CCOC(=O)CSc1ncnc2c1cnn2-c1ccc(Cl)cc1 | inactive |
| O=S1(=O)CCC(N=Cc2cc(Br)ccc2O)C1 (stereo not drawn) | inactive |
| O=C(C[C@H]1CC[C@H]2[C@@H](COC[C@H](O)CN2Cc2cc(F)cc(F)c2)O1)Nc1nccs1 | inactive |
| CC(C)CC#Cc1cnc2c(c1)C(=O)N([C@@H](C)CO)C[C@@H](C)[C@@H](CN(C)C(=O)c1cccc(F)c1)O2 | inactive |

| Compound | outcome |
| --- | --- |
| O=C(COc1ccccc1)NCc1ccccc1 | inactive |
| CCOc1cc(CNC)ccc1OCC(=O)NC(C)(C)C | inactive |
| CCCC(=O)N1CCC1(C)C(=O)Nc1cc(C)ccc1C (stereo not drawn) | inactive |
| CC(C)N1C(=O)C2(OCCCO2)c2cc(Br)ccc21 | inactive |
| Cc1cc(C)c(NC(=O)CNC(=O)CNC(=O)C2CCCCC2)c(C)c1 | inactive |
| O=C(CN(c1ccccc1)S(=O)(=O)c1ccc(F)cc1)NC1CCCCCC1 | inactive |
| CCC(=O)N1[C@H](CO)[C@@H](c2ccc(-c3cccnc3)cc2)[C@@H]1CN(C)C(C)=O | inactive |
| Cc1c(C(=O)NC(=S)Nc2ccc(N3CCOCC3)cc2)cccc1[N+](=O)[O-] | inactive |
| CC(NC(=O)COc1ccccc1Cl)c1ccccc1 (stereo not drawn) | inactive |
| CNC[C@@H]1Oc2ccc(NS(=O)(=O)c3ccc(Cl)cc3)cc2C(=O)N([C@H](C)CO)C[C@H]1C | inactive |
| C[C@H](NC(=O)C[C@@H]1C=C[C@H](NC(=O)CN2CCOCC2)[C@H](CO)O1)c1ccccc1 | inactive |
| C[C@H]1CN([C@@H](C)CO)C(=O)c2cc(C#CCN(C)C)cnc2O[C@@H]1CN(C)C(=O)Nc1cccc(F)c1 | inactive |
| COc1cccc(CNC(=O)COc2ccc(C(=O)c3ccccc3)cc2)c1 | inactive |
| COC(=O)C1=C(C)N(C)C(=S)N(C)C1c1ccc(OC)cc1 (stereo not drawn) | inactive |
| C[C@H](CO)N1C[C@H](C)[C@@H](CN(C)Cc2ccc(Oc3ccccc3)cc2)Oc2ccc(NC(=O)Nc3ccc4c(c3)OCO4)cc2C1=O | inactive |
| COc1cc(C(=O)NC(=S)Nc2ccccc2N2CCOCC2)cc(OC)c1OC | inactive |
| Cc1cc(C)c(NC(=O)CN2CCN3CCCC3C2)c(C)c1 (stereo not drawn) | inactive |
| O=C(CCCNC(=O)c1ccc(Cl)cc1)Nc1nccs1 | inactive |
| Cc1ccc(NC(=O)C2CCC(=O)N2)cc1C (stereo not drawn) | inactive |
| CCCC[C@@H]1CNC(=S)N1CCc1cccc(F)c1 | inactive |

— PubChem BioAssay
